PubChem BioAssay AID504332 (National Center for Advancing Translational Sciences (NCATS), 2011)
About 31,000 (8.9%) of roughly 350,000 compounds were called active. Not shown: some 15% with an inconclusive outcome. Calls come from the whole dose curve; as a rule, active = well fitted inhibition curve with a large enough effect; inconclusive = small, poorly fitted or top-dose-only effect; inactive = no such curve, though single readings can be large or run the other way. The full list was thinned out, with actives kept by preference.

Each molecule was assayed against Histone-lysine N-methyltransferase EHMT2 (Homo sapiens) (UniProt Q96KQ7) (assay: qHTS Assay for Inhibitors of Histone Lysine Methyltransferase G9a). Conditions: G9a H3K9 monomethylation, AlphaScreen, 2 h; series mostly up to 59 µM.
Histone-lysine N-methyltransferase EHMT2 (Homo sapiens), sequence (Q96KQ7 913-1193 limits assumed): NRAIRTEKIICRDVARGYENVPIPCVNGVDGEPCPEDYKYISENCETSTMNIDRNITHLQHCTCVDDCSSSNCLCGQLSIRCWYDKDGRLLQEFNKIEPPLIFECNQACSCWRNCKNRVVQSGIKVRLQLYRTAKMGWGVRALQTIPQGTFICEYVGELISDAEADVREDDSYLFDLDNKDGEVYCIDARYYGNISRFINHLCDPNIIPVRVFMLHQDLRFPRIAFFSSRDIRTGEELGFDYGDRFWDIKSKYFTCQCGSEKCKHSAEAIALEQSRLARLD
Summary of the method: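 AlphaScreen detection with an anti-monomethyl H3K9 antibody quantified product after a 2 h room-temperature reaction containing 500 nM biotinylated H3K9 peptide, 20 µM SAM and 20 nM enzyme, which had been preincubated 15 min with compound.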
% is set by controls: 0 for no effect and ±100 for the full control effect; potency is the fitted concentration of half-maximal effect.
Note: nearly all actives have a fitted effect of over 75% in size.

Potency, active:
Cc1ccc(-n2nc(-c3ccco3)cc2C(=O)NCc2cccnc2)cc1 2.51 µM
O=C(Nc1sc2c(c1-c1nc3ccccc3[nH]1)CCCC2)C1CC1 50.1 µM
Cc1cc(C)nc(Nc2n[nH]c(-c3ccccc3N)n2)n1 7.94 µM
Cc1cc(N2CCOCC2)nc2ccc(NC(=S)N3CCN(Cc4ccccc4)CC3)cc12 50.1 µM
O=S1(=O)CC/C(=N\Nc2ccc(F)cc2)c2ccsc21 10 µM
CCN1CCN(CC(=O)c2cc(OC)c(OC)c(OC)c2)CC1 39.8 µM
Cc1cccc(N2CCN(C3=C(c4ccccc4)C(=O)c4ccccc43)CC2)c1C 3.55 µM
C[C@H](C(=O)CC(=O)OC(C)(C)C)[C@H](O)c1ccc(C(F)(F)F)cc1 79.4 µM
CS/C(=C\C(=O)c1ccco1)Nc1ccccc1Cl 50.1 µM
CN(C)CCn1c(=S)[nH]c2ccc(Cl)cc2c1=O 50.1 µM
CC1CN(C2CCN(C(=O)COc3ccccc3)CC2)CC(C)O1 (stereo not drawn) 8.91 µM
Cc1cccc(N2CCN(C(=O)/C=C/c3ccco3)CC2)c1C 11.2 µM
Cc1cc(C(F)F)nn1CC(=O)NC1CCCCCC1 79.4 µM
Cc1ccccc1C(OCCN(C)C)C1CCCCC1 (stereo not drawn) 3.16 µM
COC(=O)CNC(c1ccccc1Cl)c1cc(Br)ccc1NC(=O)CCN1CCOCC1 (stereo not drawn) 39.8 µM
S=C(NCc1ccc2c(c1)OCO2)NCc1ccco1 31.6 µM

Potency, inactive:
Cc1ccc(-c2cc(C(=O)N3CCc4ccccc4C3)no2)cc1
Cc1nn(C)c2c1c(C(F)(F)F)cc(=O)n2C(C)C(=O)NCc1ccc(Cl)cc1 (stereo not drawn)
CN1CCCN(S(=O)(=O)c2ccc3c(c2)OCCO3)CC1
COc1ccccc1OCC(O)CN1CCOCC1 (stereo not drawn)
COc1cccc(C(=O)OCc2cc(=O)oc3c(C)c(C)ccc23)c1OC
CC(=O)Cc1nsc(NC(=O)c2ccc(Cl)cc2Cl)n1
CCn1cc(CN2CCC(n3nccc3NC(=O)CCCc3ccccc3)CC2)c(C)n1
Cc1nn(-c2ccccc2)c(C)c1C(=O)OCC(=O)NC(=O)NC1CCCCC1
Cc1ccc(OCCC(=O)OCC(=O)N2c3ccccc3NC(=O)C2(C)C)cc1
COc1cccc(Cn2c(SCc3ccc(C(=O)N4CCCCC4)cc3)nc3ccncc32)c1
Cc1ccc(OCCNC(=O)CCNS(=O)(=O)c2ccc(Br)cc2)cc1
C=CCSc1ccc(S(=O)(=O)N2CCN(C)CC2)cn1
CCOc1[nH]n(-c2ccc(Cl)cc2)c(=O)c1C=Nc1ccc(O)cc1
Cc1ccc(NC(=O)C2CC(c3ccc(F)cc3)=NO2)cc1 (stereo not drawn)
COc1cccc(Cn2c(CNS(=O)(=O)c3ccc(Cl)s3)nc3cccnc32)c1
Cc1ccc(C)c(Nc2nnc(-c3ccc(C)c(S(=O)(=O)N4CCCCC4)c3)c3ccccc23)c1
COc1cccc(NC(=O)COc2cc(C)cc3oc(=O)cc(C)c23)c1
CCOC(=O)c1c(NC(=O)c2ccc(S(=O)(=O)N3CCCC(C)C3)cc2)sc2c1CCN(C(C)C)C2 (stereo not drawn)
Cc1cc(C)cc(NC(=S)NCCCN2CCOCC2)c1
Cc1ccc(CNC(=O)CCNS(=O)(=O)c2ccc3c(c2)oc(=O)n3C)cc1
CCOC(=O)/C(C#N)=C/c1ccc(N2CCCCC2)cc1
CCOCCn1ccc2c(OCC(=O)NCc3ccc(C)cc3)cccc2c1=O
CCCc1[nH]nc2c1C(c1ccc(OC(=O)c3ccco3)cc1)C(C#N)=C(N)O2 (stereo not drawn)
CN=C1S/C(=C\c2ccc(Sc3ccc(Cl)cc3)o2)C(=O)N1C
C=CCNC(=O)CSc1nc2sc(C)c(C)c2c(=O)[nH]1
COc1ccc(S(=O)(=O)N2CCOCC2)cc1NC(=O)CSc1ncnc2ccccc12
COc1cc(OC)c(-n2c(C)cc(C=O)c2C)cc1Cl
COc1ccc(-c2noc(-c3ccc(N4CCN(c5ccccc5)CC4)c([N+](=O)[O-])c3)n2)cc1OC
O=S(=O)(Nc1ccc2nc(-c3cccc(Cl)c3)oc2c1)c1ccccc1
CC(C)C(C)(C#N)NC(=O)CSc1nncn1-c1ccccc1 (stereo not drawn)
CCCSc1nc2c(c(=O)n(C)c(=O)n2C)n1Cc1ccc(C)cc1
CCCSc1ncc(Cl)c(C(=O)Nc2c(C(=O)Nc3ccccc3)oc3ccccc23)n1
COC(=O)c1cn(C(=O)c2ccc(Cl)cc2)c2ccccc12
O=C(Nc1nc2ccc(F)cc2s1)c1nc(SCc2ccccc2F)ncc1Cl
Cc1cc(-c2ccc(C)c(S(=O)(=O)Nc3ccc(S(N)(=O)=O)cc3)c2)on1
CCN1CCN(C2CCCCC2NS(=O)(=O)c2ccc(Cl)cc2)CC1 (stereo not drawn)
O=C(O)c1ccccc1-c1ccccc1C(=O)Nc1ccccc1Br
COc1ccccc1-c1cnn2c(N3CCOCC3)cc(C)nc12
Brc1ccc2c(c1)NC(c1cccnc1)=NC(c1ccccc1)=N2
Cc1c(C(=O)OCC(=O)N2CCCC2=O)oc2ccccc12
CCOC(=O)CN1C(C(=O)c2ccccc2)=C(OC(=O)C(C)(C)C)c2ccccc2S1(=O)=O
CCc1nn(CCCC(=O)NCc2ccc(C)cc2)c(=O)c2cc3occc3n12
COc1cc(C)ccc1OCCSc1nc2ccc(NC(=O)c3ccc(C)cc3)cc2s1
COc1ccc(/C=C2\SC(=O)N(CCC(=O)NCCCn3ccnc3)C2=O)cc1
Cc1c2cnn(-c3ccccc3)c(=O)c2c(C)n1C(C)C(=O)Nc1ccc(Br)cc1F (stereo not drawn)
Cc1cc(C)cc(NC(c2nnc(-c3cccc(F)c3)o2)c2ccc(F)cc2Cl)c1 (stereo not drawn)
CCOc1ccc(/C=N/NC(=O)CSc2ccccn2)cc1O
CCS(=O)(=O)N1CCc2cc(C(=O)NCc3ccc(C)cc3)ccc21
O=C(Nc1ccccc1F)C(c1ccccc1)N1Cc2ccccc2C1=O (stereo not drawn)
Cc1ccc(S(=O)(=O)NCCC(=O)OCC(=O)N(C)c2ccccc2)cc1
Cc1cc(C)n(S(=O)(=O)c2cccc([N+](=O)[O-])c2)n1
COc1ccccc1-c1ccnc2[nH]n(-c3ccccc3)c(=O)c12
O=C(Cn1nnc(-c2ccccc2)n1)NC(=O)NC1CCCC1
O=C(CCN1C(=O)C2C3C=CC(C3)C2C1=O)Nc1ccccc1F (stereo not drawn)
CCc1ccccc1NC(=O)N1CCN(C(=O)c2nsc3ccccc23)CC1
CCOc1ccc(NC(=O)CCc2c(C)nn(-c3ccc(N4CCCC4)nn3)c2C)cc1
N#CCCN(C(=O)COC(=O)C1CCN(c2ccc(C(F)(F)F)cn2)CC1)c1ccc(F)cc1

activity, negative = inhibition, inactive:
CCc1noc(C)c1C(=O)Oc1ccc(N(C)S(=O)(=O)c2ccc(C)c(C)c2)cc1 15.4% [at 12.7 µM]
CCc1ccc(S(=O)(=O)Nc2ccc(C)c(NS(C)(=O)=O)c2)cc1 -16.3% [at 102 µM]
CC(C)n1ncc2c(C(=O)Nc3ccc(CC#N)cc3)cc(C3CC3)nc21 10% [at 2.33 µM]
O=C(Nc1ccc2c(c1)OCCO2)c1ccc(Cl)c(S(=O)(=O)N2CCCCC2)c1 -22.9% [at 12.7 µM]
CC(=O)c1c(C)[nH]c(C(=O)CN2C(=O)NC(C)(C)C2=O)c1C 3.15% [at 0.501 µM]
C=CCc1cccc2cc(C(=O)OCC)c(=O)oc12 19.5% [at 102 µM]
O=C(CN1CCCSc2ccccc21)N1CCN(S(=O)(=O)c2cccc(F)c2)CC1 15.4% [at 12.7 µM]
CCN(C(=O)CSc1ncnc2c1cnn2-c1ccccc1)C1CCS(=O)(=O)C1 (stereo not drawn) 7.57% [at 0.501 µM]
CN(c1ccccc1)S(=O)(=O)c1cccc(NC(=O)Cc2ccc(Cl)cc2)c1 -10.8% [at 12.7 µM]
Cc1ccc(CNC(=O)c2cc(-c3ccccc3C)n(CC3CC(c4cccc([N+](=O)[O-])c4)=NO3)n2)cc1 (stereo not drawn) -36.4% [at 2.33 µM]
CC(C)CN(C(=O)CSc1nncn1C)C1CCS(=O)(=O)C1 (stereo not drawn) 7.97% [at 2.33 µM]
CC(C)c1nc(CNC(=O)CC2C(=O)NCCN2Cc2ccoc2)cs1 (stereo not drawn) -29.4% [at 102 µM]
Cc1ccc(NC(=O)CSc2cccc3cccnc23)c(C)c1 -27.5% [at 102 µM]
O=C(NNC(=O)c1ccc(-n2cncn2)c([N+](=O)[O-])c1)c1ccccc1 14.9% [at 12.7 µM]
CC1CCCC(NC(=O)c2cc(-c3ccncc3)nc3ccccc23)C1C (stereo not drawn) -22.5% [at 102 µM]
Cc1cccn2c(=O)c(/C=C3\SC(=S)N(CC(C)C)C3=O)c(NCCCOC(C)C)nc12 17.9% [at 102 µM]
CCOC(=O)CC1COCCN1C(=O)c1cc(COc2ccc(F)c(F)c2)on1 (stereo not drawn) -0.953% [at 102 µM]
O=C1COc2ccc(C(=O)CSc3ccc(Br)cc3)cc2N1 8.05% [at 12.7 µM]
CN1CCN(NC(=O)Nc2ccc(Br)cc2)CC1 10.4% [at 102 µM]
COc1ccc(NC(=O)c2c(C)oc3c2CCCC3)cc1 -13.4% [at 102 µM]
